These results are taken from PubChem BioAssay AID629 (Emory University Molecular Libraries Screening Center, 2007).

The structures appear in SMILES notation. Screen size: about 86,000 compounds; about 1,400 (1.6%) were called active. No stated cut-off is given here; in the data, active means inhibition above about 50%; inactive means the rest. The entries come from a sample that favours actives as a whole.

The assay deals with Estrogen receptor (Homo sapiens) (UniProt P03372). As to the kind of experiment: ERα–SRC-1 coactivator interaction inhibitors, primary screen, biochemical, TR-FRET, ERα LBD, estradiol-bound (AID 629).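 Further: 0% = receptor plus peptide control and 100% = peptide only without receptor.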 The settings on record: TR-FRET ER-alpha LBD / SRC-1 peptide, at 25.6 µM, hits give high values. (TR-FRET usually uses a lanthanide donor and a delayed reading to cut background.)
Sequence of Estrogen receptor (Homo sapiens) (P03372 whole entry, looked up, the tested form may be a part): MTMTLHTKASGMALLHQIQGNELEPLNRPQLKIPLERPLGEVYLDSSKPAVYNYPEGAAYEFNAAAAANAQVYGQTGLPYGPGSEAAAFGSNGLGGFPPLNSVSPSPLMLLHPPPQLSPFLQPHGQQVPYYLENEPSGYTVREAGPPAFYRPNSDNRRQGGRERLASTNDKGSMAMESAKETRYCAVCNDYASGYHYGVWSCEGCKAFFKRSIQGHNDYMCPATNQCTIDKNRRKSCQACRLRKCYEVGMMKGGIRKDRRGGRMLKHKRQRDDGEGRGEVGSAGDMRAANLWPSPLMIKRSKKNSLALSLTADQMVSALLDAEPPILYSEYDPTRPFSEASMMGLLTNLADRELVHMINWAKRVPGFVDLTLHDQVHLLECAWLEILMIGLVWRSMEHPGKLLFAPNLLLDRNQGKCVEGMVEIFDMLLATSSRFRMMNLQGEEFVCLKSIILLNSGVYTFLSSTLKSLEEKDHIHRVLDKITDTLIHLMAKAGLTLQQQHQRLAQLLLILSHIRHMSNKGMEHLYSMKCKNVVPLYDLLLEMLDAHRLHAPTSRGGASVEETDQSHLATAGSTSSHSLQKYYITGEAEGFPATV
Regarding `O=C(CN1CCCCCC1)N1c2ccccc2Sc2ccc(C(F)(F)F)cc21`, the inhibition is -9.51% (inactive).
Turning to `O=S(=O)(NN=C1CCCCCCC1)c1ccc(Br)cc1`, the inhibition is -3.65% (inactive).
Regarding `COC(=O)C1=C(Nc2ccc(C)cc2)C=C(C)C(C(=O)OC)C1c1ccc(F)cc1` (stereo unspecified), the inhibition is -7.97% (inactive).
As for `CCOc1ccccc1/C=c1\sc2nc(-c3ccco3)nn2c1=O`, the figure is 57.2% (active); as for `CCOC(=O)N1CCN(C(=O)c2cc3c(ccc4ccccc43)oc2=O)CC1`, -9.07% (inactive).
For `CC1(C)C2CCC13CS(=O)(=O)NC3C2` (stereo unspecified) the value was 3.36% (inactive).
In the case of `CCN(CC)C(=O)CN(c1cccc(OC)c1)S(=O)(=O)c1ccc(C)cc1`, the inhibition is 0.16% (inactive).
As for `CCOC(=O)c1ccccc1NS(=O)(=O)c1ccc(OC)cc1`, the figure is -11.3% (inactive).
As for `COCCCn1c(SCC(=O)Nc2ccccc2)nnc1-c1ccncc1`, the figure is -1.59% (inactive); as for `CCO/C([O-])=N/c1c[n+](N2CCOCC2)no1`, 51.1% (active); as for `CCOc1ccccc1C(=O)NC1CC2CCCC(C1)N2Cc1ccccc1` (stereo unspecified), 1.91% (inactive).
As to `Cc1cccc(N2CCN(C(c3ccc(N(C)C)cc3)c3nnnn3C(C)(C)C)CC2)c1C` (stereo unspecified), the inhibition is 1.11% (inactive).
For `CCn1c(=O)c(=O)n(CC)c2cc(S(=O)(=O)N3CCc4ccccc43)ccc21`, the inhibition was -5.41% (inactive).
For `CC(Sc1nc2ccccc2c(=O)n1Cc1ccco1)C(=O)c1ccccc1` (stereo unspecified) the value was 4.97% (inactive).
As to `CS(=O)(=O)c1ccc2c(c1)SC1=NC(=O)/C(=C/c3ccco3)C(=N)N12`, the inhibition is 82.8% [fluorescence artefact?] (active).
On to `CCCCCN1CC(O)=C(c2nc(-c3ccc(Cl)cc3)cs2)C1=N`, for which the inhibition was 65.8% [fluorescence artefact?] (active).
On to `O=C1CCCc2nn(-c3ccccc3)nc21`, for which the inhibition was -5.5% (inactive).
Take `Cc1cc(C)c2cc(CN(Cc3nnnn3Cc3ccc(F)cc3)C3CCCC3)c(=O)[nH]c2c1`: the inhibition is 7.55% (inactive).
As for `O=C(CN1CCN(C(=O)c2ccco2)CC1)Nc1ccc2c(c1)OCO2`, the figure is -22.6% (inactive); as for `COc1ccc(C)c2sc(=NC(=O)c3ccc(C#N)cc3)n(C)c12`, 79.7% [fluorescence artefact?] (active).
As for `Cc1cc(N2CCN(S(=O)(=O)c3ccc(C)c(C)c3)CC2)c2ccccc2n1`, the figure is 16.1% (inactive); as for `COc1ccccc1N1CCN(C(=O)c2cn(-c3ccccc3)nc2-c2cccnc2)CC1`, 0.39% (inactive).
As for `COc1cccc(NC(=O)Cc2ccc(C)cc2)c1`, the inhibition was -3.07% (inactive).
As for `COc1ccc(-c2ccc(-c3noc(-c4ccncc4)n3)c(OC)n2)cc1`, the figure is 59.7% (active); as for `Cc1cc(NC(=O)CCC(=O)N(CC(=O)NCC2CCCO2)c2ccccc2C)no1` (stereo unspecified), 26% (inactive); as for `O=C(COC(=O)c1ccc(S(=O)(=O)N2CCc3ccccc3C2)cc1)NC(=O)NCc1ccco1`, 10.1% (inactive).
Turning to `Cc1cccc(-c2noc(-c3ccc(F)cc3)n2)c1`, the inhibition is -21.4% (inactive).
For `Cc1ccc(-n2c(SCC(=O)Nc3ccc4c(c3)OCO4)nnc2-c2ccccn2)cc1`, the inhibition is -7.91% (inactive).
`C=CCn1c(CC(=O)Nc2cccc(OC)c2)nnc1SCC(=O)NC1CCCCC1`: the inhibition is -5.03% (inactive).
For `O=C(c1cn(-c2ccccc2)nc1-c1cccnc1)N1CCCCC1` the value was 93.3% [fluorescence artefact?] (active); for `Cc1cccc(N(C(=O)c2ccc(CN3CCOCC3)o2)C(C(=O)NC2CCCCC2)c2ccc(F)cc2)c1` (stereo unspecified), 2.65% (inactive); for `COCCNS(=O)(=O)c1cc(Br)ccc1OC`, 3.01% (inactive).
`CC1=C(C(=O)Nc2ccccc2)C(c2ccco2)C(C#N)=C(SCC(N)=O)N1` (stereo unspecified): the inhibition is -3.05% (inactive).
For `Cc1ccc2nc(SC(C)C(=O)NCc3ccco3)[nH]c2c1` (stereo unspecified) the value was 0.42% (inactive).
Take `COC(=O)C1=C(C(=O)OC)C2(OC1c1ccc(Br)cc1)C(=O)c1ccccc1C2=O` (stereo unspecified): the inhibition is -2.52% (inactive).
On to `CC(C)(C)c1ccc(C(=O)NCC(=O)OCN2C(=O)c3ccccc3C2=O)cc1`, for which the inhibition is 0.65% (inactive).
As to `CC(=O)Nc1ccc(S(=O)(=O)Nc2cccc(NC(=O)C(C)(C)C)c2)cc1`, the inhibition is -5.55% (inactive).
`CC(C)(C)n1nnnc1C(c1ccc(Cl)cc1)N1CCSCC1` (stereo unspecified): the inhibition was -5.89% (inactive).
As for `COC(=O)c1[nH]c2ccccc2c1NC(=O)CN1CCCc2ccccc21`, the figure is 66.9% [fluorescence artefact?] (active).
For `CNc1nc(SC)nc(N(C#N)CC(=O)OC)n1` the value was -12.1% (inactive).
For `COc1ccc(N2CCN(C(=O)CSc3nc4cc(OC)c(OC)cc4cc3C#N)CC2)cc1` the value was 51.1% [fluorescence artefact?] (active).
On to `Brc1ccc(-c2nnc(-c3ccccc3)o2)o1`, for which the inhibition is 12.2% (inactive).
Take `O=C(NCCN1CCN(Cc2ccccc2)CC1)c1cc2c(=O)[nH]c3ccccc3c2s1`: the inhibition is 24.2% (inactive).
For `CCc1ccccc1NC1c2ccccc2C(=O)N1c1cccnc1` (stereo unspecified) the value was -8.02% (inactive); for `O=c1nc2s/c(=C\c3ccco3)c(=O)n2nc1Cc1ccccc1`, 28.7% (inactive).
For `COc1ccc(C)cc1S(=O)(=O)NCCc1ccccc1`, the inhibition was 8.31% (inactive).
For `CC(=O)C1=C(C)NC(C)=C(C(C)=O)C1c1cn(-c2ccccc2)nc1-c1cccs1` the value was -18.1% (inactive); for `Cc1ccc(Nc2nc(CSc3nnnn3-c3ccccc3)cc(=O)[nH]2)cc1`, 66.8% [fluorescence artefact?] (active).
As for `COc1ccc(S(=O)(=O)Nc2ccc(F)cc2)c(C)c1C`, the figure is 10.1% (inactive).
In the case of `CCCCOc1ccccc1/C=c1/sc2nc(-c3oc4ccccc4c3C)nn2c1=O`, the inhibition is 50% (active).
In the case of `Cc1cccc(NC(=O)CSc2nnc(-c3ccco3)o2)c1`, the inhibition was -9.42% (inactive).
For `COc1cccc(-c2nn(C)c3sc(C(=O)N4CCN(c5ccccc5)CC4)cc23)c1` the value was 6.81% (inactive); for `CNC(=O)c1c(NC(NC(=O)c2ccco2)C(=O)c2ccc(Cl)cc2)sc2c1CCCC2` (stereo unspecified), -3.84% (inactive); for `Cc1ccc(SCC(=O)c2cc(C)c(OC(=S)N(C)C)c(C)c2)cc1`, 1.54% (inactive).
As for `O=C(COC(=O)CCC(=O)c1cccs1)NCc1ccco1`, the figure is 71.3% (active).
For `Cc1cccc(-c2nc3c(c(SCC(=O)N4CCOCC4)n2)CCCC3)c1` the value was -17.1% (inactive).
As for `C/C=C/C(=O)Nc1nnc(C(C)C)s1`, the inhibition is -19.7% (inactive).
In the case of `CCOC(=O)Cc1csc(NC(=O)CSc2nnc(-c3cccnc3)n2Cc2ccco2)n1`, the inhibition was -5.63% (inactive).
Consider `CSc1ccc(S(=O)(=O)NC2CCCCC2)cc1`, for which the inhibition was 6.27% (inactive).
Take `NC(=O)C1(N2CCCCC2)CCN(C2CC(=O)N(Cc3ccc(N4CCCC4=O)cc3)C2=O)CC1` (stereo unspecified): the inhibition is -9.78% (inactive).
As for `COC(=O)c1[nH]c2cccc(C)c2c1NC(=O)CN1CCCc2ccccc21`, the figure is 33.1% (inactive); as for `O=C(CCN1CCc2ccccc2C(O)(c2ccccc2)C1)c1ccc2c(c1)OCCO2` (stereo unspecified), 6.71% (inactive).
As for `Cc1ccc2c(c1)sc1ncc(NC(=O)c3ccccc3)c(=O)n12`, the figure is 53.5% [fluorescence artefact?] (active).
For `Cc1cc(C(=O)OC(C)C(=O)Nc2cccc(S(=O)(=O)N3CCOCC3)c2)c(C)o1` (stereo unspecified) the value was 0.74% (inactive); for `CC(=O)Nc1cccc(Oc2cc(C#N)c(C#N)cc2N2CCOCC2)c1`, 8.98% (inactive); for `CCc1nc2oc3ccccc3c(=O)c2c(=O)n1Cc1ccc(OC)cc1`, 21% (inactive).
Take `CCOc1cc(N2CCOCC2)c(OCC)cc1NC(=O)COc1cccc2cccnc12`: the inhibition is 94.2% [fluorescence artefact?] (active).
On to `O=c1c2ccccc2nnn1CSc1nnnn1-c1ccccc1`, for which the inhibition was -0.34% (inactive).
Consider `CCOC(=O)c1[nH]c2ccc(OC)cc2c1NC(=O)CCN1CCN(Cc2ccccc2)CC1`, for which the inhibition is 0.69% (inactive).
Take `CS(=O)(=O)N(CC(=O)NCc1ccco1)c1ccc2c(c1)OCO2`: the inhibition was 53.8% (active).
Consider `CSc1ccc(S(=O)(=O)Nc2cccc(F)c2)cc1`, for which the inhibition is 61.3% (active).
As for `COc1ccc(OC)c2c1sc(=NC(=O)CN1C(=O)CCC1=O)n2C`, the figure is 28.2% (inactive).
As for `CCc1ccc(CNC(=O)CCc2nc(-c3cccs3)no2)cc1`, the figure is 0.94% (inactive).
On to `O=C(Cc1c[nH]c2ccccc12)OCCOC(=O)Cc1c[nH]c2ccccc12`, for which the inhibition was -4.73% (inactive).
Turning to `CCOc1cccc(-c2nn3c(-c4ccccn4)nnc3s2)c1`, the inhibition was 2.04% (inactive).
For `COc1ccccc1NC(=O)CN1CCN(S(=O)(=O)c2ccc(Br)cc2)CC1`, the inhibition was 39.3% (inactive).
For `Cc1nc(N2CCN(c3ncccn3)CC2)c2oc3ccccc3c2n1`, the inhibition was 54.3% [fluorescence artefact?] (active).
In the case of `Cc1nn(C)cc1CNC(=O)Nc1ccc(Cl)cc1`, the inhibition was 5.21% (inactive).
As for `COC(=O)c1cc(NC2c3ccccc3C(=O)N2c2ccc(Cl)cn2)cc(C(=O)OC)c1` (stereo unspecified), the figure is 66.6% (active); as for `CCOc1ccccc1C(=O)NCc1ccco1`, 10.6% (inactive).
For `COC(=O)c1cnn2c(C(F)(F)F)cc(-c3ccco3)nc12` the value was 62.1% (active); for `CCOc1cc(N2CCOCC2)c(OCC)cc1NC(=O)COC(=O)[C@H](Cc1c[nH]c2ccccc12)NC(C)=O`, -11.8% (inactive); for `CCCC1(C(=O)OCC)NC(c2ccc(N(C)C)cc2)C2C(=O)N(c3ccc4c(c3)OCCO4)C(=O)C21` (stereo unspecified), -19% (inactive).
For `Cc1ccc(C(=O)COc2cccc(NC(=O)c3ccco3)c2)cc1` the value was 6.84% (inactive); for `CCC(c1nnnn1C(C)(C)C)N(Cc1cc2cccc(C)c2n2nnnc12)C1CCCC1` (stereo unspecified), -3.95% (inactive); for `CCc1nnc(NC(=O)CCC(=O)NCc2ccccc2OC)s1`, -1.4% (inactive).
Take `Cc1cc(C)n(-c2nnc(C)n2NC(=O)c2cccc(Cl)c2)n1`: the inhibition is -8.09% (inactive).
`Cn1c(=NC(=O)CSCC(=O)N2CCCCC2)sc2ccccc21`: the inhibition is -2.22% (inactive).
As for `COc1ccc(NC(=O)CSc2nnc(-c3cccs3)n2Cc2ccco2)cc1OC`, the figure is -0.83% (inactive); as for `COC(=O)c1c(NC(=O)CSc2nncs2)sc2c1CCCCC2`, -1.55% (inactive).
As for `CCCCCCc1cc2cc(-c3nnc(-c4cccc(OC)c4)o3)c(=O)oc2cc1O`, the inhibition is -2.99% (inactive).

In general, inhibition refers to the drop in the measured response relative to a control, in per cent.
